Screens (PubChem BioAssay)
TDP1 cell noCPT: qHTS for Inhibitors of human tyrosyl-DNA phosphodiesterase 1 (TDP1): qHTS in cells in absence of CPT. DT40 Tdp1-/- hTDP1 cells, no CPT, ATP luminescence, 48 h. Potency, µM (highest dose often 46.2 µM), for the others: top-dose activity change, negative = growth inhibition, usual class: inhibitors. 420,000 compounds, 15% hits; note: % is set by controls: 0 for no effect and ±100 for the full control effect; nearly all actives have a fitted effect of over 55% in size
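A cellular qHTS used chicken DT40 cells lacking endogenous Tdp1 but carrying stably transfected human TDP1. Compounds were applied without camptothecin, and cell growth kinetics were judged by ATP-dependent luminescence after ≥48 hr.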
ATXN2 expr inh: Primary qHTS for Inhibitors of ATXN expression | Potency, µM (titrated, usually from 57 µM), without a hit: top-dose activity change, negative = inhibition, usual class: inhibitors | HEK-293 ATXN2-luciferase reporter, luminescence, 24 h | AID 1745845, 2022 | 360,000 compounds, 0.72% hits; note: % is set by controls: 0 for no effect and ±100 for the full control effect; nearly all actives have a fitted effect of over 55% in size
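ATXN2-luciferase reporter cells (luciferase flanked by upstream and downstream ATXN2 gene portions) were treated 24 h at 37 °C with compounds at up to 57 uM. SteadyGlo luminescence gave expression; GF-AFC fluorescence gave viability.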
ATXN viability: Viability Counterscreen for Primary qHTS for Inhibitors of ATXN expression; S2 cells (HEK-293 line with an ATXN2-luciferase reporter) viability, CellTiter-Fluor protease fluorescence, 24 h; Potency, µM (top dose mostly 56.7 µM), hits mostly cytotoxic; AID 651635, 2014; 400,000 compounds, 0.49% hits; note: nearly all actives have a fitted effect of over 40% in size
TGFb inhibitor: qHTS for Inhibitors of TGF-b. 410,000 compounds, 1.2% hits. HepG2 CAGA-GFP TGF-b/SMAD3 reporter, GFP fluorescence, 18 h; TGF-beta stimulated, 500 pg/mL final. AID 588855, 2011. Potency, µM (top dose mostly 46.1 µM), without a hit: at the top dose activity, negative = inhibition, most hits filed as inhibitors; note: % is set by controls: 0 for no effect and ±100 for the full control effect; nearly all actives have a fitted effect of over 65% in size
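HEPG2 CAGA-GFP reporter cells (1000/well, DMEM with 1% FBS) received compounds, then recombinant TGF-beta at 500 pg/mL final for 18 hours at 37 degrees C. Per-cell GFP summed per well was normalised to unstimulated and stimulated DMSO controls before curve fitting.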
DT40 TDP1 CPT: qHTS for Inhibitors of human tyrosyl-DNA phosphodiesterase 1 (TDP1): qHTS in cells in presence of CPT. chicken DT40 Tdp1-/-;hTDP1 cells + 20 nM CPT, ATP luminescence, 48 h. Potency, µM (highest dose often 46.2 µM), inactives show at the highest dose activity change, negative = growth inhibition, most hits filed as inhibitors. 420,000 compounds, 12% hits. AID 686979, 2013; note: % is set by controls: 0 for no effect and ±100 for the full control effect; nearly all actives have a fitted effect of over 55% in size
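Chicken DT40 Tdp1-/- cells stably complemented with human TDP1 were seeded at 400 cells/well in medium containing 20 nM camptothecin, exposed to pin-transferred compounds, and grown at 37 °C for at least 48 hr. Viability was read as ATP luminescence.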
HepG2 viability: qHTS for Inhibitors of TGF-b: Cytotox Counterscreen. HepG2 CAGA-GFP viability, ATP luminescence, 18 h. Potency, µM (highest dose often 46.1 µM), without a hit: top-dose activity change, negative = cytotoxicity, actives largely listed as cytotoxic. 410,000 compounds, 0.76% hits
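HepG2 CAGA-GFP cells (1000/well, DMEM with 1% FBS) received compound, then TGF-beta at 500 pg/mL final, and were incubated 18 hours at 37 degrees C. Viability was read by CellTiter-Glo luminescence. Media-only wells were set as complete cell-killing and DMSO as no toxicity.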
* = called active by the depositor; [ ] = another dose, or the depositor's remark. Compounds with a hit are over-represented: about 17% of the library has one in this group of screens. Calls come from the whole dose curve; as a rule, active = well fitted curve in the direction sought with a large enough effect; inconclusive = small, poorly fitted or top-dose-only effect, or another doubt; inactive = no such curve, though single readings can be large; an effect the other way counts as inactive or inconclusive. Potency is the fitted concentration of half-maximal effect.

For CC(C)c1ccc(NS(=O)(=O)c2cc(Br)cc3c2N(C(=O)C2CC2)CC3)cc1 the results were TDP1 cell noCPT 4.61µM*, ATXN2 expr inh 1.6%, ATXN viability inactive, TGFb inhibitor -2.6%, DT40 TDP1 CPT 8.2µM* and HepG2 viability 3.5%.
`O=C(NCc1cccc(Cl)c1)c1ccc(-n2ccnc2)c2ccoc12` gave TDP1 cell noCPT inconclusive, ATXN2 expr inh -12.6%, ATXN viability inactive, TGFb inhibitor 0.3%, DT40 TDP1 CPT inconclusive and HepG2 viability -32.2%.
For CCOc1ccc(S(=O)(=O)N2CCCCC2)cc1NC(=O)Cc1ccc(OC)cc1 the results were TDP1 cell noCPT inconclusive, ATXN viability inactive, TGFb inhibitor -5.3%, DT40 TDP1 CPT inconclusive and HepG2 viability -5.1%.
Cc1ccc(Cl)cc1N(C)C(=O)c1sc2nc3n(c(=O)c2c1C)CCCC3 was read as TDP1 cell noCPT 16.4µM*, TGFb inhibitor 3.0%, DT40 TDP1 CPT inconclusive and HepG2 viability -16.6%.
`Cc1nc(N2CCN(C(=O)c3ccco3)CC2)c2c3c(sc2n1)CCCC3` gave TDP1 cell noCPT 14.6µM*, ATXN2 expr inh inconclusive, ATXN viability inconclusive, TGFb inhibitor inconclusive, DT40 TDP1 CPT inconclusive and HepG2 viability -20.4%.
Screening CC(C)N=C1CC(C)(C)CC(=O)/C1=C(/O)CCCN1C(=O)c2ccccc2C1=O returned TDP1 cell noCPT -18.2%, ATXN viability inconclusive, TGFb inhibitor -2.8%, DT40 TDP1 CPT -17.7% and HepG2 viability -6.3%.
`CC[C@H](C)NC(=O)c1ccc(Cn2c(=S)[nH]c3c([nH]c4ccc(OC)cc43)c2=O)cc1` gave TDP1 cell noCPT 3.2%, ATXN2 expr inh 0.5%, ATXN viability inactive, TGFb inhibitor -0.3%, DT40 TDP1 CPT inconclusive and HepG2 viability 2.6%.
Screening COc1cc(C#N)c(NC(=O)CN2CCC(C(N)=O)CC2)cc1OC returned TDP1 cell noCPT 15.9%, ATXN2 expr inh 0.7%, ATXN viability inactive, TGFb inhibitor 8.2%, DT40 TDP1 CPT -9.9% and HepG2 viability 0.9%.
For COc1cc(OC)cc(C(=O)N2CCN(S(=O)(=O)c3ccc(Cl)s3)CC2)c1 the results were TDP1 cell noCPT -14.6%, ATXN2 expr inh 2.0%, ATXN viability inactive, TGFb inhibitor -6.0%, DT40 TDP1 CPT 3.4% and HepG2 viability -11.6%.
`COC(=O)c1ccc(CNC(=O)Cn2cnc3c(SC)nc(N)nc32)cc1` gave TDP1 cell noCPT inconclusive, ATXN2 expr inh -15.6%, ATXN viability inactive, TGFb inhibitor inconclusive, DT40 TDP1 CPT 23.1µM* and HepG2 viability -20.8%.
Cc1ccc(C)c2sc(N3CCN(C(=O)c4ccco4)CC3)nc12 was read as TDP1 cell noCPT 18.4µM*, ATXN2 expr inh inconclusive, ATXN viability inactive, TGFb inhibitor 10µM*, DT40 TDP1 CPT inconclusive and HepG2 viability -51.6%.
Screening CC1=CC(=C2C(=O)c3ccccc3C2=O)C=C(C)N1Cc1ccco1 returned TDP1 cell noCPT 20.6µM*, ATXN2 expr inh 16.7%, ATXN viability inactive, TGFb inhibitor inconclusive, DT40 TDP1 CPT -21.7% and HepG2 viability -25.0%.
CC1=C(C(=O)OCc2ccc3c(c2)OCO3)C(c2ccc(F)cc2)NC(=O)N1 (stereo not drawn) was read as TDP1 cell noCPT 4.11µM*, ATXN2 expr inh inconclusive, ATXN viability inconclusive, TGFb inhibitor -28.3%, DT40 TDP1 CPT 4.11µM* and HepG2 viability -22.3%.
